Assay results: PubChem BioAssay

Each molecule was assayed against Calmodulin-1 (Homo sapiens) (UniProt P0DP23) (assay: small molecules binding calmodulin-1 with EGTA – biochemical, small-molecule microarray, Cy5-labelled CALM1, profiling panel (AID 1111;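 note: labelled calmodulin applied in Tris saline Tween buffer holding calcium plus EGTA and DTT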)). Settings: Cy5-CALM1 binding fluorescence, higher = more signal.

SMILES	composite z-score
COc1ccc([Si](C)(C)[C@H]2[C@H](CC(=O)N3CCC[C@H]3CO)O[C@@]3(C(=O)N(Cc4ccc(N5CCC5=O)cc4)c4ccccc43)[C@@H]2C)cc1	0.865
C=CCNC(=O)[C@H]1[C@@H]2C(=O)O[C@@H](c3ccccc3)[C@@H](c3ccccc3)N2[C@@H](c2ccc(OCCO)cc2)[C@]12C(=O)Nc1ccc(C#CCNC(N)=O)cc12	1.41
C=CCC(OC(C)=O)[C@@H]1[C@@H](N(Cc2cccc3ccccc23)C(=O)Cc2ccc(F)cc2)c2cc(OCCCO)ccc2N1C(=O)c1ccc(-c2ccccc2)cc1 (stereo partly specified)	-0.573
CC1CC/C=C\[C@H]2OC34C=CCN(CCN5CCOCC5)C(=O)[C@H]3N(C(C)CO)C(=O)[C@@H]4C2C(=O)O1 (stereo partly specified)	-0.666
C=CCN1C(=O)[C@]2(O[C@H](CCO)[C@@H]([Si](C)(C)c3ccc(OC)cc3)[C@@H]2C)c2cc(N3C(=O)COc4ccccc43)ccc21	0.966
CN(C)C(=O)[C@]1(CCS(=O)(=O)c2ccccc2)N=C(c2ccc(OCCCO)cc2)O[C@@H]1c1ccccc1	1.72
Cc1ccccc1C(O)C1C=CC2C(=O)NC(=O)C2N1Nc1ccc(Cl)cc1Cl (stereo unspecified)	1.95
O=C1c2ccccc2[C@](Cc2ccccc2I)(C(=O)NC2CC2)[C@H](c2ccc(CO)cc2)N1Cc1ccccc1C(F)(F)F	0.463
Cc1ccc(C(C)CC(O)C2C=CC3C(=O)N(c4ccccc4)C(=O)C3N2Nc2ccc(C#N)cc2)o1 (stereo unspecified)	1.48
COc1ccc([Si](C)(C)[C@H]2[C@H](CCO)O[C@@]3(C(=O)N(Cc4ccccc4)c4ccc(N5C(=O)c6ccccc6Oc6ccccc65)cc43)[C@@H]2C)cc1	0.425
COCCOC(=O)N1C(=O)[C@@]2(c3cc(C#CC4=CCCCC4)ccc31)[C@H](C(=O)N1CCCCCCC1)[C@H]1C(=O)O[C@H](c3ccccc3)[C@H](c3ccccc3)N1[C@@H]2c1ccc(OCCO)cc1	1.02
CC(C)[C@H]1NC(=O)[C@@]23C(=O)N[C@@H](Cc4ccccc4)C2[C@H](C)[C@@]2(C)O[C@H]2C3/C=C/C/C=C\CNC(=O)[C@H](Cc2ccccc2)NC1=O (stereo partly specified)	-0.28
CC(C)=CCCC(C)=CC(O)C1C=CC2C(=O)N(c3ccccc3)C(=O)C2N1Nc1ccccc1F (stereo unspecified)	1.67
CC(C)C[C@@H]1NC(=O)CNC(=O)[C@@]23C(=O)N[C@@H](Cc4ccccc4)C2[C@H](C)[C@@]2(C)O[C@H]2C3/C=C/C/C=C\CNC1=O (stereo partly specified)	-0.263
COC(=O)[C@@]1(Cc2ccc(F)cc2)[C@H]2c3cc(C(=O)N(C)C)n(Cc4ccc(O)c(OC)c4)c3C[C@H]2CN1C(=O)c1ccccc1	1.17
C=C(COC)C(=O)CC[C@@H](OC(=O)c1cccnc1)c1ccccc1OCCO	-1.08
CN(C)CCCNC(=O)[C@@H]1c2ccccc2C(=O)N(C2CCCCC2)[C@H]1c1ccc(CO)cc1	1.41
COc1cc(NN2C(C(O)c3ccc(I)cc3)C=CC3C(=O)N(c4ccccc4)C(=O)C32)cc(OC)c1OC (stereo unspecified)	1.85
Cc1ccc([C@H]2C(C(=O)O)=C[C@@H](C(C)(C)C)N2S(=O)(=O)c2ccc(C)cc2)cc1	1.94
CC(C)OC(=O)CC(=O)CC(O)c1ccc([N+](=O)[O-])cc1 (stereo unspecified)	-0.759
NC(=O)N1C(=O)C2C(C1=O)C1C=C(CCCO)C2C(C2CC2)N1Cc1cccc(OC(F)(F)F)c1 (stereo unspecified)	-0.143
CC(CO)N1C(=O)[C@@H]2[C@H]3C(=O)OCC=C[C@H]3OC23C=CCN(c2ccc(Cl)cc2)C(=O)[C@@H]13 (stereo partly specified)	-0.669
NC(=O)[C@@H]1[C@H]2C(=O)O[C@H](c3ccccc3)[C@H](c3ccccc3)N2[C@H](c2ccc(OCCO)cc2)[C@@]12C(=O)Nc1ccc(C#CCCO)cc12	1.09
CCOC(=O)C[C@H]1[C@H](OC(=O)c2ccc(C(=O)c3ccccc3)cc2)[C@@H](NC(=O)CC(C)C)c2cc(OCCCO)ccc2N1C(=O)Cc1ccc(OC)cc1	1.19
COCCCNC(=O)[C@@]1(c2ccc([N+](=O)[O-])cc2)CC(=O)N(CC23CC4CC(CC(C4)C2)C3)[C@@H]1c1ccc(CO)cc1I	0.425
C=C(/C(=C/C[C@@H](OC(C)=O)c1ccc(CO)o1)c1cc(C(=O)OC)ccc1OC)C(C)C	0.189
